Here are results for 40 molecules from PubChem BioAssay (NCATS).

Results filed as inconclusive are left out. Entries that show only a call come without a potency. The source made the active and inactive calls. Calls come from the whole dose curve; as a rule, active = well fitted inhibition curve with a large enough effect; inconclusive = small, poorly fitted or top-dose-only effect; inactive = no such curve, though single readings can be large or run the other way.
Potency is the fitted concentration of half-maximal effect.

The target of one experiment is Retinaldehyde dehydrogenase 3 (Homo sapiens) (UniProt P47895). Kind of experiment: qHTS for Inhibitors of the Aldehyde Dehydrogenase Family (ALDH1A3) Confirmatory screens (AID 2061311). Note: nearly all actives have a fitted effect of over 60% in size. Particulars: ALDH inhibition qHTS; series mostly up to 46 µM. (In qHTS, concentration-response curves come from the screen itself.)
Consider `COc1ccc(C2=Nn3c(nnc3-c3cc(OC)cc(OC)c3)SC2)cc1`, for which the Potency entry was “inactive”.

On to `COc1ccc(C[C@H](N)C(=O)N[C@H]2[C@@H](O)[C@H](n3cnc4c(N(C)C)ncnc43)O[C@@H]2CO)cc1`, for which the Potency entry is “inactive”.

Take `O=C(O)c1ccc2c(c1)C(=O)N([C@H](Cc1ccc(F)cc1)C(=O)O)C2=O`: the Potency entry was “inactive”.

`Cn1ncc(-c2nnc(-c3ccccc3)n2CCCn2ccnc2)c1N`: the Potency result is “inactive”.

Regarding `O=C(O)c1ccc(O)c2ncc(N3CCCN(C4CCCC4)CC3)cc12`, the Potency is 14.2 µM (active).

Take `CCOc1cc(CNc2ccc(O)cc2)ccc1OCc1ccc(Cl)cc1`: the Potency is 1.01 µM (active).

`O=C(O)c1ccc(S(=O)(=O)N[C@H](Cc2ccccc2)C(=O)O)cc1`: the Potency result is “inactive”.

In the case of `Cc1ccc(S(=O)(=O)NC(N)=NCCC[C@@H](NC(=O)CNC(=O)c2ccccc2)C(=O)Nc2cc(C(F)(F)F)ccc2Cl)cc1`, the Potency entry is “inactive”.

`O=C(O)c1cccc(-c2noc(-c3ccccc3F)n2)c1`: the Potency was 0.159 µM (active).

`C[C@@](Cc1ccccc1)(C(=O)O)N1C(=O)c2ccc(C(=O)O)cc2C1=O`: the Potency entry is “inactive”.

With `Cc1ccccc1C[C@H](C(=O)O)N1C(=O)c2ccc(C(=O)O)cc2C1=O`, the Potency result is “inactive”.

With `COc1cc(NS(=O)(=O)c2ccc([N+](=O)[O-])cc2)c2ncccc2c1`, the Potency was 10 µM (active).

`CCCCN(CCCNC(=S)NCCCc1cnc[nH]1)c1ccc(Br)cn1`: the Potency is 14.1 µM (active).

As to `Cc1ccc(-c2cc(C(=O)N3CCCCC3)c3ccccc3n2)cc1C`, the Potency result is “inactive”.

On to `S=C(NCCCc1cnc[nH]1)NCCCN(Cc1ccc(Cl)c(Cl)c1)c1ccccn1`, for which the Potency result is “inactive”.

For `Cc1cccc2c(C(=O)O)cc(Cl)nc12`, the Potency result is “inactive”.

With `Cc1cc(N2C(=O)c3ccccc3C2=O)n[nH]1`, the Potency result is “inactive”.

For the molecule `O=C(O)c1ccc(S(=O)(=O)N[C@H](Cc2ccc(C(F)(F)F)cc2)C(=O)O)cc1`, the Potency entry is “inactive”.

Regarding `Cc1nnc(-c2cnn(C)c2N)n1CCCn1ccnc1`, the Potency result is “inactive”.

Regarding `COc1cc(F)cc(F)c1[S+](=O)([O-])N1CCN([S+](=O)([O-])c2ccc3c(c2)OCCO3)CC1`, the Potency result is “inactive”.

As for `O=C1c2ccccc2NC(c2ccc(-c3cccc([N+](=O)[O-])c3)o2)N1O` (centres undefined), the Potency is 4.49 µM (active).

For the molecule `Cc1nnc(-c2ccccc2C(C)C)nc1NCc1ccc(-c2cccnc2)cc1`, the Potency is 12.7 µM (active).

Turning to `N#Cc1ccc(-c2ccc(C3Nc4ccccc4C(=O)N3O)o2)cc1` (centres undefined), the Potency was 5.04 µM (active).

On to `Fc1cc(Nc2nc(-c3ccncc3)nc3ccccc23)ccc1N1CCCCC1`, for which the Potency was 11.3 µM (active).

Turning to `Cc1cc2c(s1)c1cnn(Cc3c(Cl)ccc(C)c3F)c(=O)c1n2C`, the Potency entry was “inactive”.

As to `O=C(C1CCN(c2nc(-c3ccc(Br)cc3)cs2)CC1)N1CCNCC1`, the Potency result is “inactive”.

On to `COc1ccc(C2Nc3ccccc3C(=O)N2CCO)cc1COc1ccc(NC(C)=O)cc1` (centres undefined), for which the Potency is 10 µM (active).

For the molecule `CC(=O)N(C(C)=O)n1c(C)nc2sc3c(c2c1=O)CCNC3`, the Potency entry is “inactive”.

As to `CCC(=O)C1CCCN(C(=O)CC(c2ccc3c(c2)OCO3)c2c(O)cc(OC)cc2OC)C1` (centres undefined), the Potency result was “inactive”.

In a further experiment the target is Retinal dehydrogenase 2 (Homo sapiens) (UniProt O94788). Kind of experiment: qHTS for Inhibitors of the Aldehyde Dehydrogenase Family (ALDH1A2) Confirmation screens (AID 2061314). Note: nearly all actives have a fitted effect of over 65% in size. As to conditions: ALDH1A2 enzyme inhibition qHTS confirmation; series mostly up to 45.9 µM.
As for `CC(=O)SCC(CC(=O)c1ccc(C)cc1)C(=O)O` (centres undefined), the Potency result was “inactive”.

Take `CCCCNc1ccc(C(=O)OCCN(CC)CC)cc1`: the Potency result was “inactive”.

In the case of `N#Cc1c(-c2csc(-c3no[n+]([O-])c3C#N)c2)no[n+]1[O-]`, the Potency is 2.25 µM (active).

As for `CCOC(=O)c1ccc(O)c2ncc(-c3ccc(C(=N)N)cc3)cc12`, the Potency result was “inactive”.

Take `N#Cc1ccccc1OC1=NS(=O)(=O)c2ccccc21`: the Potency result is “inactive”.

`CC(C)c1ccccc1-c1ncc(F)c(NC(C)(C)c2ccc(-c3cccnc3)cc2)n1`: the Potency result is “inactive”.

In the case of `CC(=O)NCCC(=O)N[C@@H](CCC(N)=O)C(=O)N[C@@H](CO)C(=O)N[C@@H](CCC(N)=O)C(=O)N[C@@H](CCC(N)=O)C(=O)N[C@H](C(=O)N[C@@H](Cc1ccccc1)C(=O)N[C@]1(C)CCCCCCC=CCCC[C@@](C)(C(=O)N[C@@H](CCC(N)=O)C(=O)N[C@@H](CC(N)=O)C(N)=O)NC(=O)[C@H](CC(C)C)NC(=O)[C@H](CC(C)C)NC(=O)[C@@H](CCCNC(=N)N)NC(=O)[C@H](Cc2c[nH]c3ccccc23)NC(=O)[C@H](CC(C)C)NC(=O)[C@H](CC(N)=O)NC1=O)[C@H](C)O`, the Potency result is “inactive”.

Consider `COc1ccc(C2=Nn3c(nnc3-c3cccc(OC)c3OC)SC2)cc1`, for which the Potency entry was “inactive”.

For `OCc1cccc(-c2noc(-c3ccccc3F)n2)c1`, the Potency entry was “inactive”.

As for `FC(F)(F)c1cccc(N2CCN(C(=S)Nc3nccc4cccnc34)CC2)c1`, the Potency was 10.1 µM (active).

As to `O=C(CSc1nnc(-c2cccc(S(=O)(=O)N3CCCC3)c2)n1-c1ccccc1)Nc1ccc(F)cc1`, the Potency result was “inactive”.

As to `COc1ccc(C2=Nn3c(nnc3-c3cc(OC)cc(OC)c3)SC2)cc1`, the Potency entry was “inactive”.

For the molecule `COc1ccc(C[C@H](N)C(=O)N[C@H]2[C@@H](O)[C@H](n3cnc4c(N(C)C)ncnc43)O[C@@H]2CO)cc1`, the Potency result was “inactive”.

Regarding `O=C(O)c1ccc2c(c1)C(=O)N([C@H](Cc1ccc(F)cc1)C(=O)O)C2=O`, the Potency result is “inactive”.

As to `Cn1ncc(-c2nnc(-c3ccccc3)n2CCCn2ccnc2)c1N`, the Potency entry is “inactive”.

As to `O=C(O)c1ccc(O)c2ncc(N3CCCN(C4CCCC4)CC3)cc12`, the Potency result is “inactive”.

Turning to `CCOc1cc(CNc2ccc(O)cc2)ccc1OCc1ccc(Cl)cc1`, the Potency is 0.504 µM (active).

With `O=C(O)c1ccc(S(=O)(=O)N[C@H](Cc2ccccc2)C(=O)O)cc1`, the Potency result was “inactive”.

As to `Cc1ccc(S(=O)(=O)NC(N)=NCCC[C@@H](NC(=O)CNC(=O)c2ccccc2)C(=O)Nc2cc(C(F)(F)F)ccc2Cl)cc1`, the Potency result is “inactive”.

With `O=C(O)c1cccc(-c2noc(-c3ccccc3F)n2)c1`, the Potency entry was “inactive”.

Consider `C[C@@](Cc1ccccc1)(C(=O)O)N1C(=O)c2ccc(C(=O)O)cc2C1=O`, for which the Potency entry is “inactive”.

`Cc1ccccc1C[C@H](C(=O)O)N1C(=O)c2ccc(C(=O)O)cc2C1=O`: the Potency entry is “inactive”.

Turning to `COc1cc(NS(=O)(=O)c2ccc([N+](=O)[O-])cc2)c2ncccc2c1`, the Potency is 3.16 µM (active).

As for `CCCCN(CCCNC(=S)NCCCc1cnc[nH]1)c1ccc(Br)cn1`, the Potency is 8.96 µM (active).

As for `Cc1ccc(-c2cc(C(=O)N3CCCCC3)c3ccccc3n2)cc1C`, the Potency result was “inactive”.

Regarding `S=C(NCCCc1cnc[nH]1)NCCCN(Cc1ccc(Cl)c(Cl)c1)c1ccccn1`, the Potency result is “inactive”.

As for `Cc1cccc2c(C(=O)O)cc(Cl)nc12`, the Potency result was “inactive”.

With `Cc1cc(N2C(=O)c3ccccc3C2=O)n[nH]1`, the Potency entry was “inactive”.

As for `O=C(O)c1ccc(S(=O)(=O)N[C@H](Cc2ccc(C(F)(F)F)cc2)C(=O)O)cc1`, the Potency entry was “inactive”.

On to `Cc1nnc(-c2cnn(C)c2N)n1CCCn1ccnc1`, for which the Potency result was “inactive”.

On to `COc1cc(F)cc(F)c1[S+](=O)([O-])N1CCN([S+](=O)([O-])c2ccc3c(c2)OCCO3)CC1`, for which the Potency entry is “inactive”.

As for `O=C1c2ccccc2NC(c2ccc(-c3cccc([N+](=O)[O-])c3)o2)N1O` (centres undefined), the Potency was 2.52 µM (active).

As for `Cc1nnc(-c2ccccc2C(C)C)nc1NCc1ccc(-c2cccnc2)cc1`, the Potency entry was “inactive”.

Take `N#Cc1ccc(-c2ccc(C3Nc4ccccc4C(=O)N3O)o2)cc1` (centres undefined): the Potency was 3.18 µM (active).

For the molecule `Fc1cc(Nc2nc(-c3ccncc3)nc3ccccc23)ccc1N1CCCCC1`, the Potency is 0.712 µM (active).

Turning to `Cc1cc2c(s1)c1cnn(Cc3c(Cl)ccc(C)c3F)c(=O)c1n2C`, the Potency entry is “inactive”.

`O=C(C1CCN(c2nc(-c3ccc(Br)cc3)cs2)CC1)N1CCNCC1`: the Potency result was “inactive”.

For the molecule `COc1ccc(C2Nc3ccccc3C(=O)N2CCO)cc1COc1ccc(NC(C)=O)cc1` (centres undefined), the Potency was 14.2 µM (active).

For the molecule `CC(=O)N(C(C)=O)n1c(C)nc2sc3c(c2c1=O)CCNC3`, the Potency entry was “inactive”.

`CCC(=O)C1CCCN(C(=O)CC(c2ccc3c(c2)OCO3)c2c(O)cc(OC)cc2OC)C1` (centres undefined): the Potency result was “inactive”.
